Measured values reported in ChEMBL document CHEMBL4888484, “Replenishing the malaria drug discovery pipeline: Screening and hit evaluation of the MMV Hit Generation Library 1 (HGL1) against asexual blood stage Plasmodium falciparum ,using a nano luciferase reporter read-out” (2022).
Among all 150,000 compounds or so, about 540 (0.36%) showed an effect of 50% or more. The sample holds strong results, similar compounds and a random draw of the others, so the mix is not that of the screen.

test system: Plasmodium falciparum; experiment: Primary screen in NF54 nanoGlo assay, in single point, at 2uM, 72h; a lower Z score goes with more inhibition; type: functional, Erythrocyte; conditions: timepoint 72 hour

Row | SMILES | % Inhibition [%] | Z score
1 | COc1ccc(CC(=O)N2CC3(C[C@H](N4CCN(C)CC4)CO3)C2)cc1 | -7 | 1.04
2 | Cc1ccncc1C(=O)N1CCC(CCn2c(C)cnc2C2CC2)CC1 | -3 | 0.37
3 | Cc1c(NC[C@H](C)c2ccccc2)cnn1C | -3 | 0.4
4 | Cc1ccc(CNC[C@H](O)c2cccnc2)c(Br)c1 | 7 | -0.68
5 | Cc1ccc(CNC(=O)[C@]2(C)CCC(=O)N2CCCc2ccccc2)cc1 | -16 | 1.5
6 | CCN1CCN(C2CCN(c3ncc(F)c(OC)n3)CC2)CC1 | 51 | -7.32
7 | Oc1ccc(-c2cc(O)cc(CC[C@H]3CCCCN3)c2)nc1 | -14 | 1.77
8 | CC[C@H](C)N(CC(=O)N(CCOC)Cc1cccn1Cc1ccccc1)C(=O)c1ccco1 | -8 | 1.33
9 | O[C@@H](CNCCCn1ccnc1)COc1ccc(Cl)cc1Cl | 26 | -2.66
10 | O=C(Cc1n[nH]c(=O)c2ccccc12)N[C@H]1CCCc2c1[nH]c1c(Cl)cccc21 | 3 | -0.39
11 | COc1ccc(C(=O)C[n+]2cc(-c3ccc(OC)cc3)n3c2CCCC3)cc1 | 65 | -8.89
12 | Cc1ccc2c(c1)CCCN2C(=O)c1ccoc1 | 4 | -0.72
13 | Cc1oc(-c2ccn[nH]2)cc1S(=O)(=O)Nc1ccc(F)c(Cl)c1 | 37 | -0.01
14 | CN(C[C@H](O)C(F)(F)F)C(=O)c1ccc(C#N)cn1 | -15 | 1.32
15 | NC(=O)c1ccc(C(=O)OC2CCCCCC2)cn1 | 3 | -0.42
16 | Cn1nccc1NC(=O)Cn1ncc2cc(-c3cccc4cccnc34)ccc21 | 0 | -0.05
17 | COc1ccc(-n2ncc3c(N)c4c(nc32)CCCC4=O)cc1 | 56 | -1.02
18 | O=C(Nc1ccc2c(c1)OCCCO2)c1ccco1 | 29 | -3.9
19 | CC(C)(C)OC(=O)N1CC2CC(=O)CC1C2 (stereo not drawn) | 3 | -0.39
20 | COc1cc(F)c(C(C)NC2C[C@@H]3COC[C@H]23)cc1OC (stereo partly drawn) | -1 | 0.15
21 | Cc1n[nH]c(=O)c2c1cnn2-c1ccccc1 | 21 | -2.61
22 | COc1ccc([C@@H]2N(c3ccc(Cl)cc3)OC(=O)N2c2ccccc2)cc1 | 1 | -0.09
23 | COc1cccc(S(=O)(=O)N2CCCN(Cc3ccncc3)[C@H](c3ccccc3)CC(=O)NCC2)c1 | 92 | -7.9
24 | CC1=CC(=[N+](CCO)CCO)C=C/C1=C(\c1ccc(N(CCO)CCO)cc1C)c1ccccc1Cl | 86 | -10.15
25 | Cc1ccccc1OCC(=O)NS(C)(=O)=O | -1 | 0.11
26 | Cc1noc(C)c1C(=O)N1CCC[C@H](Oc2ncc(Cl)cn2)C1 | -3 | 0.45
27 | CC(C)Oc1ccc(-c2cc(C(F)(F)F)n3nc(-c4ccccc4)c(-c4ccccc4)c3n2)cc1 | -15 | 1.87

Row | SMILES | % Inhibition [%] | Z score
28 | O=C(CCc1conc1-c1cccc(F)c1)NC1CC1 | -8 | 1.59
29 | O=C(CN1CCCCC1)Nc1cc(C2CC2)nn1-c1ccccc1 | 1 | -0.24
30 | C=C1C(C)C2C(Cc3c[nH]c4ccccc34)NC(=O)C23C(=O)CC(O)C(O)CC(C)C/C=C/C3C1O (stereo not drawn) | 67 | -7.59
31 | O=C(CCn1nc2ccccn2c1=O)Nc1cnccc1Nc1ccc(F)cc1 | -25 | 4.76
32 | Cc1sc2nc(-c3ccccn3)nc(NCC(=O)N3CCC(O)CC3)c2c1-c1ccccc1 | 25 | -2.12
33 | Fc1ccccc1N1CCN(C2CCN(Cc3ccncc3)CC2)CC1 | 20 | -2.44
34 | Cc1cccc(Cl)c1NC(=O)N1CCS(=O)(=O)[C@@H](C)C1 | -5 | 0.54
35 | O=C(O)c1ccc(Nc2c3ccccc3nc3ccccc23)cc1 | -3 | 0.3
36 | O=C(Nc1cc(C(F)(F)F)ccc1N1CCOCC1)c1nn(-c2ccccc2)c(=O)c2ccccc12 | -15 | 2.63
37 | Cc1ccsc1-c1noc([C@H]2CCc3nccn3C2)n1 | -5 | 0.62
38 | CCc1ccccc1S(=O)(=O)NC[C@H](C(=O)O)C(C)C | 2 | -0.45
39 | Cc1cnn(C2CN(CC(=O)N3CC(=O)Nc4ccccc43)C2)c1 | -10 | 1.59
40 | COc1cc(C)c(S(=O)(=O)N2CCc3cc4ccccc4nc32)cc1C | -10 | 1.11
41 | COc1cc([C@H](CC(=O)NC2CCN(Cc3ccccc3)CC2)N2Cc3ccccc3C2=O)cc(OC)c1OC | 68 | -9.85
42 | C[C@@H](C1CC1)N(CC(=O)Nc1ccc(F)cc1F)C1CC1 | -12 | 1.76
43 | O=C(NC[C@H]1OC[C@@H](NCc2cccnc2)[C@@H]1O)c1ccc(F)cc1 | -7 | 0.99
44 | COc1cccc(S(=O)(=O)N2CCC(OCCOCc3ccccc3)CC2)c1 | 40 | -0.89
45 | Fc1cc(Cl)ccc1OC[C@@H]1CCCN2CCCC[C@H]12 | 17 | -2.29
46 | CC(C)c1cc(=O)[nH]c(-n2nc(C3CC3)cc2NC(=O)c2ccc(F)c(F)c2)n1 | 5 | -0.72
47 | Cc1cccc([C@@H](NC(=O)CC2OCCCO2)C(F)(F)F)c1 | 3 | -0.38
48 | CC(COC1CCOC1)NC(=O)C1CCC(=O)C(C)C1 (stereo not drawn) | -1 | 0.21
49 | O=S(=O)(Nc1cccc2ccccc12)c1cccs1 | 35 | -3.95
50 | CC(C)(Oc1ccc(Cl)cc1)C(=O)Nc1c2c(nn1C(C)(C)C)CS(=O)(=O)C2 | -14 | 2.68
51 | C[C@H]1CCN(Cc2ccncc2)CCN1Cc1ccccc1 | -16 | 3.16
52 | Cn1ncc2c1CCC[C@@H]2NCCc1ccccc1O | -5 | 0.59
53 | CCc1ccc(C2=C(C)C(N3CCC(C(=O)NC)CC3)=NS2(=O)=O)cc1 | -2 | 0.29
54 | CC(C)c1cnc(NCCCC[C@H]2CCCO2)nc1 | 48 | 0.41
